Assay results taken from PubChem BioAssay AID887 (National Center for Advancing Translational Sciences (NCATS), 2007).
Where “and” joins values, the source holds several entries; their conditions need not be identical. Equal entries are not always repeated. About 1,100 (1.5%) of roughly 74,000 compounds were called active. Another 5% or so got no clear call; they are omitted. The sample holds actives, similar compounds and a random draw of the others, so the mix is not that of the screen. Calls follow the shape of the dose curve; as a rule, active = well fitted inhibition curve with a large enough effect; inconclusive = small, poorly fitted or top-dose-only effect; inactive = no such curve, though single readings can be large or run the other way.

The compounds below were run against Polyunsaturated fatty acid lipoxygenase ALOX15 (Homo sapiens) (UniProt P16050) (assay: qHTS Assay for Inhibitors of 15-hLO (15-human lipoxygenase)). Details: purified 15hLO-1, xylenol orange hydroperoxide absorbance; series mostly up to 57.1 µM; activity change, negative = inhibition: at the top concentration.
Chain of Polyunsaturated fatty acid lipoxygenase ALOX15 (Homo sapiens) (P16050 whole entry, looked up): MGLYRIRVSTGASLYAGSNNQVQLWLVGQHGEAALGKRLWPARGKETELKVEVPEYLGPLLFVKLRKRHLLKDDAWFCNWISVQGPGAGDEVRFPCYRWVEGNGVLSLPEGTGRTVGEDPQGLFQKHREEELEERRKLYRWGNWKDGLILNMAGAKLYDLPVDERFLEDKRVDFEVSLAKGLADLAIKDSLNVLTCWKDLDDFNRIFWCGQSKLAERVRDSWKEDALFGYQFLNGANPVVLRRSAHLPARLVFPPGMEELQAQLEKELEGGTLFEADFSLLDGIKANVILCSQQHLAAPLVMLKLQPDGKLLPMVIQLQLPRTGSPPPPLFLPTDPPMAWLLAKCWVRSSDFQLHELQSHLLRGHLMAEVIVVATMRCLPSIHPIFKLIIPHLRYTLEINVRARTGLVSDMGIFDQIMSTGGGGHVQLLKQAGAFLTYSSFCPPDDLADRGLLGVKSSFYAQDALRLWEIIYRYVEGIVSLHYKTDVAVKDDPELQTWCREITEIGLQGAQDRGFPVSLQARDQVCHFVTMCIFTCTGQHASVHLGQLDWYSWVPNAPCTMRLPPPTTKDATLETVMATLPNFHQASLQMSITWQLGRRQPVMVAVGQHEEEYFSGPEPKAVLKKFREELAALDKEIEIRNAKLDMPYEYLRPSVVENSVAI
From the text: Assay Overview: NIH Molecular Libraries Screening Centers Network [MLSCN] NIH Chemical Genomics Center [NCGC] MLSCN Grant: MH081283-01A1 PI Name: Holman, T.R., University of California, Santa Cruz Human lipoxygenase 15hLO-1 is a member of the closely related lipoxygenase family of enzymes which catalyze the site-specific oxidation of arachidonic acid to various hormone precursor molecules and as such is a candidate for drug development in a variety of disease areas, such as cancer and inflammation. Inhibition of 15hLO-1 activity was screened by utilizing arachidonic acid as a substrate. The extent of hydroperoxide product formation was measured by a secondary chromogenic reaction in which xylenol orange (XO, Sigma-Aldrich, cat. number 39,818-7) reacts with the ferric ions produced from the reaction between the hydroperoxide and ferrous ions. The Fe(III)-XO complex is characterized with red-shifted absorbance at 560 nm. A purified preparation of human 15hLO-1 was supplied by Professor Ted Holman, University of California, Santa Cruz.
Assay Protocol: Buffer: 25 mM Hepes pH 7.5, 0.01% Triton X-100. Reagents/Controls: Buffer in columns 3 and 4 as negative control (no enzyme). Substrate solution: 50 uM arachidonic acid (Sigma-Aldrich, St. Louis, MO) final concentration dispensed throughout the plate. Enzyme: 40 nM 15hLO-1 final concentration in columns 1, 2, 5-48. Column 1 is neutral (100% activity). Column 2 contained pin-transferred titration of NDGA (nordihidroguaiaretic acid, Sigma-Aldrich, N 5023, top concentration 10 mM in DMSO, then 1:2 dilution in duplicate). (Dilution factor: 23 nL into 4 uL.) Chromogenic detection reagent (divalent iron/xylenol orange, Fe-XO): 200 uM xylenol orange plus 300 uM ferrous ammonium sulfate prepared freshly in 50 mM sulfuric acid. Assay Steps: Three uL of enzyme were dispensed to 1536-well Greiner black clear bottom plates. Compounds and controls (23 nL) were transferred via Kalypsys PinTool. The plates were incubated for 15 min at room temperature, and then 1 uL of substrate solution was added to start the reaction. After room temperature incubation for 6 minutes, 4 uL of Fe-XO solution was added to each well followed by a short spin (1000 rpm, 15 sec) and the plates were then incubated for 30 min. The absorbance at 405 and 573 nm were measured using ViewLux (Perkin-Elmer) High-throughput CCD imager and absorbance protocol settings. The 573-to-405 absorbance ratio was used to compute reaction progress.
% is scaled to controls: 0 for no effect and ±100 for the full control effect; potency is read from the fitted curve at half-maximal effect.
Also: nearly all actives have a fitted effect of over 55% in size.

Structure (SMILES)	Potency	activity change, negative = inhibition
C#CCC(C(=O)OC)(C(=O)OC)C(C[N+](=O)[O-])c1ccccc1 (stereo not given)	–	-3.59% [at 11.4 µM] (inactive)
CCCCC(=O)Nc1ccc2c(c1)OCCO2	–	3.14% (inactive)
C/C=C(/C)C(=O)OC1Cc2c(ccc3ccc(=O)oc23)OC1(C)C (stereo not given)	–	-11.6% (inactive)
O=c1cc(-c2ccc(O)c(O)c2)oc2cccc(O)c12	0.398 µM (active)	–
CCCc1[nH]nc2c1C(C1CC=CCC1)C(C#N)=C(N)O2 (stereo not given)	–	-21% (inactive)
CC[C@@H]1Cc2cc(O)ccc2C2=C1c1ccc(O)cc1C[C@H]2CC	10 µM (active)	–
COC(=O)[C@@H]1CC[C@H](C)[C@@H](c2ccc(C)cc2)N1C(=O)c1ccc(/C=N\OC[C@@H](O)COCc2ccco2)cc1	–	-2.65% [at 11.4 µM] (inactive)
O=C1OC(C(O)CO)C(O)=C1O (stereo not given)	–	0.473% (inactive)
C=CC(=O)c1ccc2ccccc2c1	12.6 µM (active)	–
COc1ccc(-c2n[nH]c(C)c2-c2ccc(OC)c(OC)c2)c(O)c1	–	-23.3% (inactive)
Cc1ccnc(N2CCC(C(=O)NC3CCCCCC3)CC2)n1	–	-1.73% (inactive)
CO[C@H]1COC(=O)[C@@H](C)NC(=O)C/C=C\[C@@H](C)[C@H](OC)COC(=O)C/C=C\[C@@H]1C	–	-1.15% [at 11.4 µM] (inactive)
CC(C)[C@@H](OCc1ccccc1)[C@H](C)/C=N\OC[C@@H](C)[C@H](OCc1ccccc1)C(C)C	–	-0.92% [at 11.4 µM] (inactive)
COC1C[C@@H](O[C@@H]2C(C)C(=O)OC(C)C(C)C(O)C(C)C(=O)[C@@]3(CO3)CC(C)C(OC3OC(C)CC(N(C)C)C3O)C2C)OC(C)[C@@H]1O (stereo not given in full)	–	-2.5% (inactive)
CC(C)c1ccc2c(c1)c(SC(C)(C)C)c(CC(C)(C)C(=O)O)n2Cc1ccc(Cl)cc1	12.6 µM (active)	–
C[C@H]1CC[C@H](C(=O)O)N[C@@H]1c1ccc(C#Cc2ccccc2)cc1	–	-4.38% [at 11.4 µM] (inactive)
CC(C)=CCC/C(C)=C/CC/C(C)=C/CC/C(C)=C/CO	–	-5.43% (inactive)
O=C1OCCC=C1[C@@H](O)CCc1ccccc1	–	9.13% [at 11.4 µM] (inactive)
O=C(O)C(O)[C@@](O)(Cc1ccc(O)cc1)C(=O)O (stereo not given in full)	–	-7.52% (inactive)
COc1cc(OC)c2c(c1Cl)OC1(C2=O)C(O)=CC(=O)CC1C (stereo not given)	–	2.59% (inactive)
Cc1ccc2oc(=O)ccc2c1	–	2.66% (inactive)
CC(=O)OC1CCC2(O)CC1(C)CCC1C2CC1(C)C (stereo not given)	–	-1.5% (inactive)
COc1ccc(/C=C/NC(=O)Cc2ccc(OC)c(OC)c2)cc1	–	4.24% [at 11.4 µM] (inactive) and -3.82% [at 11.4 µM] (inactive)
CC1OC(OCC2OC(Oc3c(-c4ccc(O)c(O)c4)oc4cc(O)cc(O)c4c3=O)C(O)C(O)C2O)[C@@H](O)C(O)C1O (stereo not given in full)	–	4.76% (inactive)
CCOC(=O)N1CCN(CC(=O)Nc2cc(C)nn2-c2nc3ccccc3s2)CC1	–	8.06% (inactive)
